# Records with an inconclusive call do not appear. A number with no mark means an inactive call. Activity calls are given as the source filed them. Calls follow the shape of the dose curve; as a rule, active = well fitted activation curve with a large enough effect; inconclusive = small, poorly fitted or top-dose-only effect; inactive = no such curve, though single readings can be large or run the other way.
# Target: Cellular tumor antigen p53 (Homo sapiens) (UniProt P04637)
# Test: Primary qHTS for small molecule compounds that upregulate eGFP-tagged delta133p53alpha (in N-terminal) cells. (AID 2060322); also: nearly all actives have a fitted effect of over 75% in size;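 as to activation: cells pre-induced with doxycycline then dosed without doxycycline; series mostly up to about 56 µM; 0% = DMSO vehicle and 100% = reference activator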
# Settings: NCI-H358 eGFP-delta133p53alpha fluorescence, 24 h; activation: hits give high values
# How it was run: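 NCI-H358 cells pre-induced 24 h with 10 ng/ml doxycycline for eGFP-delta133p53alpha, plated dox-free and exposed 24 h at 37C to titrated compounds. Fixed, Hoechst-stained; gated GFP peak intensity by laser scanning cytometry, normalized to DMSO (0%) and 57.5 uM 5-azacytidine (100%).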
# Potency is read from the fitted curve at half-maximal effect.
# Chain of Cellular tumor antigen p53 (Homo sapiens) (P04637 whole entry, looked up): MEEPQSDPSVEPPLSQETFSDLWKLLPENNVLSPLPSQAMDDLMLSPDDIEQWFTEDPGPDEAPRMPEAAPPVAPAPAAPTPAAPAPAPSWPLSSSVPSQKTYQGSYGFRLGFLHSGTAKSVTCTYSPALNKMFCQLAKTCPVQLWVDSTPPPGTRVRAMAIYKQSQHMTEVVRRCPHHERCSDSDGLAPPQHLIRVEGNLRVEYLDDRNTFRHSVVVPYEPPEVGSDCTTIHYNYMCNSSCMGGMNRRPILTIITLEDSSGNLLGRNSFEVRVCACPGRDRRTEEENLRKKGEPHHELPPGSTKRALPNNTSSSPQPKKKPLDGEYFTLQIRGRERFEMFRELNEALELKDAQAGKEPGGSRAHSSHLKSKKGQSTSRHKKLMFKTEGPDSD
Compound,activation [%],Potency
C=C(C(=O)O)C1CCC2(C)CCC(O)C(C)(O)C2C1 (configuration not stated),8.04,–
C=C1C(OC(C)=O)C(=O)C2C(C)(C)C(OC(C)=O)CCC2(C)C1CC(OC(C)=O)/C(C)=C/COC(C)=O (configuration not stated),17.6,–
C=CC(C)(O)CC/C=C(\C)C(=O)OC1C(O)C(CO)OC(OC(=O)C23CCC(C)(C)CC2C2=CCC4C5(C)CCC(OC6OC(COC7OCC(OC(C)=O)C(O)C7OC7OC(COC(C)=O)C(O)C(O)C7OC(C)=O)C(O)C(O)C6OC6OCC(O)C(O)C6O)C(C)(C)C5CCC4(C)C2(C)C(O)C3O)C1OC1OCC(OC2OCC(O)C(OC3OCC(O)C(O)C3O)C2O)C(O)C1O (configuration not stated),-12.2,–
CCc1cc(CC[C@]2(C3CCCC3)CC(O)=C(Cc3nc4nc(C)cc(C)n4n3)C(=O)O2)cc(CC)n1,-29.5,–
CC(=O)c1ccc(OCC(=O)N2CCCCC2)cc1,-3,–
C[C@@H]1C[C@H](O[C@@H]2O[C@H](CO[C@@H]3OC[C@](O)(CO)[C@H]3O)[C@@H](O)[C@H](O)[C@H]2O)CC(C)(C)[C@H]1/C=C/[C@@H](C)O,-29.5,–
C=C1CC[C@@H]2[C@](C)(CC[C@H](O)[C@@]2(C)CCC=C(C)C)[C@@H]1Cc1c[nH]c2ccccc12,-21.4,–
C/C=C(/C)C(=O)OC1CC(C)(C)CC2C3=CCC4C5(C)CCC(OC6OC(C)C(OC7OC(C(=O)O)C(O)C(OC8OC(CO)C(O)C(O)C8OC8OC(CO)C(O)C(O)C8O)C7O)C(O)C6O)C(C)(C)C5CCC4(C)C3(C)C(OC(=O)/C=C/C=C/C=C/CCC)C(OC(C)=O)C12CO (configuration not stated),14.5,–
C=CCc1ccc(OC(C)Cc2ccc(OC)c(OC)c2)c(OC)c1 (configuration not stated),-15.2,–
CC(=O)OC1CC2C(C)(C)C(=O)C=CC2(C)C2CC(=O)C3=C(CCC3C3=CC(O)OC3=O)C12C (configuration not stated),-12.2,–
CC1C(O)C(O)C2C(C(=O)OCCc3ccc(O)cc3)=COC(O[C@@H]3O[C@H](CO)[C@@H](O)[C@H](O)[C@H]3O)C12 (some centres not stated),11.5,–
COc1cc2c(c(OC)c1O)C(c1ccc(O)cc1)C1C(=O)OC3C(COC(=O)C1=C2)OC(CO)(OC1OC(COC(=O)/C=C/c2ccc(OC4OC(C)C(O)C(O)C4O)cc2)C(O)C(O)C1O)C3O (configuration not stated),23.2,–
C[C@H]1/C=C/C=C/C=C/C=C/C=C/[C@@H](O)[C@H](C(=O)O)[C@H](O)C[C@H](O)CCC[C@H](O)C[C@H](O)C[C@H](O)[C@@H](C)C(=O)O[C@@H]1C,13.7,–
COc1ccc(C(=O)CC(=O)O)c2c1C=CC(C)(C)O2,23.2,–
O=C1NC(Cc2c[nH]c3ccccc23)C(=O)NC1Cc1c[nH]c2ccccc12 (configuration not stated),14.5,–
CC(=O)O[C@H]1C[C@@H](O)C(C)(C)C2C[C@@H](OC(C)=O)[C@]3(C)C(CC[C@@]4(C)[C@H](c5ccoc5)OC(=O)[C@H]5O[C@]543)[C@]21C (some centres not stated),11.6,–

Compound,activation [%],Potency
COc1cc(/C=C/C(=O)OC2CC(OC(C)=O)C(OC(C)=O)C3C2CCC2C(=O)OC(c4ccoc4)CC23C)ccc1O[C@@H]1O[C@H](CO)[C@@H](O)[C@H](O)[C@H]1O (some centres not stated),-16,–
CC(C)=CC/C=C(\C)[C@H]1CC[C@]2(C)[C@@H]1[C@H](O)C[C@@H]1[C@@]3(C)CC[C@H](O)C(C)(C)[C@@H]3[C@@H](O[C@@H]3O[C@H](CO)[C@@H](O)[C@H](O)[C@H]3O)C[C@]12C,1.67,–
Cc1ccc(C(=O)N2CCN(c3ccc([N+](=O)[O-])cc3)CC2)cc1Cl,1.91,–
C=CC(C)(CC/C=C(\C)C(=O)OC)OC1OC(COC(=O)CC(C)(O)CC(=O)O)C(O)C(O)C1O (configuration not stated),-3.05,–
C=C(C)[C@@H]1CC[C@]2(C(=O)O)CC[C@]3(C)C(CCC4[C@]5(C)C(CC[C@]43C)C(C)(C)[C@@H](O)[C@@H]5C(=O)O)C12 (some centres not stated),-18.3,–
O=S(=O)(NCc1ccccn1)c1ccc(Br)c2ccccc12,0.333,–
O=C(CCCCc1ccc2ccccc2c1)C(F)(F)F,4.33,–
C[C@@H]1O[C@@H](O[C@H]2[C@@H]3C=CO[C@@H](O[C@@H]4O[C@H](CO)[C@@H](O)[C@H](O)[C@H]4O)[C@@H]3[C@@]3(CO)O[C@@H]23)[C@H](OC(=O)/C=C/c2ccccc2)[C@H](O)[C@H]1O,4.46,–
CC1CCC2(CO)C(C(=O)O)=CCCC2C1(C)CCc1ccoc1 (configuration not stated),14.3,–
CC1CCC2(C(=O)O)CCC3(C)C(=CCC4C5(C)CCC(OC(=O)/C=C/c6ccccc6)C(C)(C)C5CCC43C)C2C1C (configuration not stated),-8.4,–
COc1c2c(nc3occc13)C(CC=C(C)C)(OC)C(O)CC2 (configuration not stated),5.34,–
Fc1ccccc1-c1nc2ccn(Cc3ccc(-c4ccc(C(F)(F)F)cc4C(F)(F)F)nn3)cc-2n1,17,–
COC(=O)C(CC1(OC(=O)C(C)C)c2ccccc2N2C(=O)C(C)(C)N(O)C21)n1cnc2ccccc2c1=O (configuration not stated),3.05,–
O=C(Nc1ccn(Cc2c(F)cccc2C(F)(F)F)n1)c1c(F)cccc1F,1.67,–
OCC(CO)(CO)NCC(O)Cn1c2ccc(Cl)cc2c2cc(Cl)ccc21 (configuration not stated),–,23.9 µM (active)
CC#C[C@@H](CC(=O)O)c1ccc(OCc2ccc(CN3CCC4(C=Cc5ccccc54)CC3)s2)cc1,4.46,–

# From PubChem BioAssay (NCATS)
